Records with an inconclusive call do not appear. Entries that show only a call come without a potency. Calls of active or inactive are those of the source. The call rests on the fitted dose curve; in most records, active means well fitted curve in the direction sought with a large enough effect; inconclusive means small, poorly fitted or top-dose-only effect, or another doubt; inactive means no such curve, though single readings can be large; an effect the other way counts as inactive or inconclusive.

Sequence of Calcium and integrin-binding protein 1 (Homo sapiens) (Q99828 whole entry, looked up): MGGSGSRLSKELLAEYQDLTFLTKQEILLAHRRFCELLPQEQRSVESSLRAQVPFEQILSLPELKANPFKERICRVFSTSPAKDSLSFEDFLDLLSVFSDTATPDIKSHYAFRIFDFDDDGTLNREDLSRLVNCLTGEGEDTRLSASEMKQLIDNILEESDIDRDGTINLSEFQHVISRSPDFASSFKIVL

System in one assay: not listed separately
The assay is described as follows: Primary qHTS for inhibitors of La Crosse Virus (LACV) - induced cell death in SH-SY5Y cells (AID 1508616). Further: potency means the concentration at half of the fitted maximal effect. The conditions noted are these: SH-SY5Y LACV cytopathicity rescue, ATP luminescence, 6 d; series mostly up to 9.63 µM. In outline:
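Cytopathicity rescue screen: compounds pinned onto SH-SY5Y cells, which are then infected with LACV (MOI 0.01) and held 6 days at 37C. Percent activity is scaled between infected DMSO control and uninfected DMSO control.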
For orientation: In qHTS, concentration-response curves come from the screen itself.
As for `C=CC(C)=C[C@@]1(C)SC(=O)C(C)=C1O`, the Potency result was “inactive”.

As for `CCN1/C(=C/C(C)=O)Sc2ccc(OC)cc21`, the Potency result is “inactive”.

For the molecule `Nc1nc(SCc2ccc([N+](=O)[O-])cc2)c2ncn([C@@H]3O[C@H](CO)[C@@H](O)[C@H]3O)c2n1`, the Potency entry is “inactive”.

For `CCC1C(=O)OCC1Cc1cncn1C` (configuration not stated), the Potency result was “inactive”.

Regarding `CC(N)C(=O)OC(C)(C)Cc1ccc(Cl)cc1` (configuration not stated), the Potency result is “inactive”.

As for `CN1[C@@H](CC(=O)c2ccccc2)CCC[C@H]1C[C@H](O)c1ccccc1`, the Potency result is “inactive”.

On to `Fc1cccc(/C=N/N=C/c2cccc(F)c2)c1`, for which the Potency entry was “inactive”.

In the case of `Cn1cc(C2=C(c3ccc(Cl)cc3Cl)C(=O)NC2=O)c2ccccc21`, the Potency entry is “inactive”.

For `Oc1cc2c(cc1O)CN(C(=S)NCCc1ccc(Cl)cc1)CCC2`, the Potency was 2240 nM (active).

As to `Cc1cc2c(cc1Cl)N(C(=O)Nc1ccc(Oc3cccnc3C)nc1)CC2`, the Potency entry was “inactive”.

As for `O=P(O)(O)C(Cl)(Cl)P(=O)(O)O`, the Potency result was “inactive”.

In the case of `NC(N)=NC(=O)c1nc(Cl)c(N2CCCCCC2)nc1N`, the Potency result was “inactive”.

Take `CC1OC1P(=O)(O)O` (configuration not stated): the Potency entry is “inactive”.

With `CCCN(CC1CC1)c1nc(C)nc(Nc2c(Cl)cc(Cl)cc2Cl)c1Cl`, the Potency entry is “inactive”.

On to `NC(=S)c1ccc[n+]([C@@H]2O[C@@H](COP(=O)([O-])OP(=O)(O)OC[C@H]3O[C@@H](n4cnc5c(N)ncnc54)[C@H](OP(=O)(O)O)[C@@H]3O)C(O)C2O)c1` (some centres not stated), for which the Potency result was “inactive”.

Take `CCCCCCCC/C=C\CCCCCCCC(=O)NCCO`: the Potency result was “inactive”.

With `CN1CC(=O)N/C1=N/C(=O)Nc1cccc(Cl)c1`, the Potency entry is “inactive”.

Consider `CN1CCc2cc(NC(=O)Nc3cccnc3)ccc21`, for which the Potency entry is “inactive”.

Take `O=Nc1ccc2oc(=O)ccc2c1`: the Potency result is “inactive”.

Consider `Cc1cc(NC(=O)Nc2ccc3c(ccn3C)c2)sn1`, for which the Potency result is “inactive”.

For `Nc1ncnc2c1ncn2[C@@H]1O[C@H](COP(=O)(O)OP(=O)(O)OP(=O)(O)OP(=O)(O)OC[C@@H]2O[C@H](n3cnc4c(N)ncnc43)[C@@H](O)[C@H]2O)[C@@H](O)[C@H]1O`, the Potency result is “inactive”.

For the molecule `Cc1ccc(S(=O)(=O)/C=C/C#N)cc1`, the Potency was 1410 nM (active).

Turning to `CSc1ccccc1N1CCN(CCCCCC(=O)NC2CCCc3ccccc32)CC1` (configuration not stated), the Potency entry is “inactive”.

Regarding `CC(C)NC[C@H](O)COc1cccc2[nH]ccc12`, the Potency result was “inactive”.

For `O=C(O)CNC(=O)C(CS)Cc1ccccc1` (configuration not stated), the Potency entry is “inactive”.

Take `NC[C@@H]1O[C@H](C23CC4CC(CC(C4)C2)C3)Cc2c1ccc(O)c2O`: the Potency result is “inactive”.

For `O=C(/C=C/c1ccc(O)c(O)c1)OCCc1ccccc1`, the Potency is 631 nM (active).

In the case of `CO/N=C(\C(=O)N[C@@H]1C(=O)N2C(C(=O)O)=C(COC(C)=O)CS[C@H]12)c1csc(N)n1`, the Potency entry is “inactive”.

For the molecule `NCC1OC(O[C@H]2[C@H](O)[C@@H](OC3C(O)C(N)CC(N)C3OC3OC(CO)C(O)C(O)C3N)O[C@@H]2CO)C(N)C(O)C1O` (some centres not stated), the Potency result is “inactive”.

Regarding `CN1C2CCC1CC(OC(=O)C(O)c1ccccc1)C2` (configuration not stated), the Potency entry was “inactive”.

For the molecule `N#C/C(=C\c1ccc(O)c(O)c1)C(=O)c1ccc(O)c(O)c1`, the Potency entry was “inactive”.

`N#C/C(=C\c1ccc(-c2cc(Cl)ccc2Cl)o1)C(=O)Nc1cccc2ncccc12`: the Potency entry was “inactive”.

For the molecule `CC1CN(S(=O)(=O)c2cccc3cnccc23)CCN1` (configuration not stated), the Potency entry is “inactive”.

As for `C=CC(N)CCC(=O)O` (configuration not stated), the Potency result was “inactive”.

On to `CC1(C)CCC=[N+]1[O-]`, for which the Potency result was “inactive”.

Regarding `O=C(O)CC[C@@H](C(=O)O)N1C(=O)c2ccccc2C1=O`, the Potency result was “inactive”.

The next assay addresses Calcium and integrin-binding protein 1 (Homo sapiens) (UniProt Q99828). Description: Validation qHTS for Identification of Calcium Integrin Binding protein 1 (CIB1) Competitor (AID 1508618). The conditions noted are these: CIB1-GST / FITC-alphaIIb peptide fluorescence polarization; series mostly up to 114 µM. In outline:
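CIB1-GST (1 uM final) in 5 mM HEPES pH 7.4, 125 mM NaCl, 5 mM CaCl2, 0.01% Tween20 was preincubated 15 min at room temperature with compound (up to 114 uM), then FITC-alphaIIb peptide (100 nM) added for 15 min; fluorescence polarization read.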
For `C=CC(C)=C[C@@]1(C)SC(=O)C(C)=C1O`, the outcome was inactive.

In the case of `CCN1/C(=C/C(C)=O)Sc2ccc(OC)cc21`, the outcome was inactive.

For `Nc1nc(SCc2ccc([N+](=O)[O-])cc2)c2ncn([C@@H]3O[C@H](CO)[C@@H](O)[C@H]3O)c2n1`, the result was inactive.

Turning to `CCC1C(=O)OCC1Cc1cncn1C` (configuration not stated), the outcome was inactive.

On to `CC(N)C(=O)OC(C)(C)Cc1ccc(Cl)cc1` (configuration not stated), for which the result was inactive.

Consider `CN1[C@@H](CC(=O)c2ccccc2)CCC[C@H]1C[C@H](O)c1ccccc1`, for which the result was inactive.

Turning to `Fc1cccc(/C=N/N=C/c2cccc(F)c2)c1`, the result was inactive.

On to `Cn1cc(C2=C(c3ccc(Cl)cc3Cl)C(=O)NC2=O)c2ccccc21`, for which the outcome was inactive.

With `Oc1cc2c(cc1O)CN(C(=S)NCCc1ccc(Cl)cc1)CCC2`, the result was inactive.

In the case of `Cc1cc2c(cc1Cl)N(C(=O)Nc1ccc(Oc3cccnc3C)nc1)CC2`, the outcome was inactive.

Regarding `O=P(O)(O)C(Cl)(Cl)P(=O)(O)O`, the outcome was inactive.

With `NC(N)=NC(=O)c1nc(Cl)c(N2CCCCCC2)nc1N`, the result was inactive.

On to `CC1OC1P(=O)(O)O` (configuration not stated), for which the result was inactive.

For `CCCN(CC1CC1)c1nc(C)nc(Nc2c(Cl)cc(Cl)cc2Cl)c1Cl`, the result was inactive.

Regarding `NC(=S)c1ccc[n+]([C@@H]2O[C@@H](COP(=O)([O-])OP(=O)(O)OC[C@H]3O[C@@H](n4cnc5c(N)ncnc54)[C@H](OP(=O)(O)O)[C@@H]3O)C(O)C2O)c1` (some centres not stated), the outcome was inactive.

Take `CCCCCCCC/C=C\CCCCCCCC(=O)NCCO`: the result was inactive.

Take `CN1CC(=O)N/C1=N/C(=O)Nc1cccc(Cl)c1`: the result was inactive.

Turning to `CN1CCc2cc(NC(=O)Nc3cccnc3)ccc21`, the outcome was inactive.

`O=Nc1ccc2oc(=O)ccc2c1`: the outcome was inactive.

With `Cc1cc(NC(=O)Nc2ccc3c(ccn3C)c2)sn1`, the result was inactive.

Turning to `Nc1ncnc2c1ncn2[C@@H]1O[C@H](COP(=O)(O)OP(=O)(O)OP(=O)(O)OP(=O)(O)OC[C@@H]2O[C@H](n3cnc4c(N)ncnc43)[C@@H](O)[C@H]2O)[C@@H](O)[C@H]1O`, the result was inactive.

With `Cc1ccc(S(=O)(=O)/C=C/C#N)cc1`, the result was inactive.

Regarding `CSc1ccccc1N1CCN(CCCCCC(=O)NC2CCCc3ccccc32)CC1` (configuration not stated), the result was inactive.

Consider `CC(C)NC[C@H](O)COc1cccc2[nH]ccc12`, for which the result was inactive.

In the case of `O=C(O)CNC(=O)C(CS)Cc1ccccc1` (configuration not stated), the result was inactive.

With `NC[C@@H]1O[C@H](C23CC4CC(CC(C4)C2)C3)Cc2c1ccc(O)c2O`, the outcome was inactive.

In the case of `O=C(/C=C/c1ccc(O)c(O)c1)OCCc1ccccc1`, the outcome was inactive.

Turning to `CO/N=C(\C(=O)N[C@@H]1C(=O)N2C(C(=O)O)=C(COC(C)=O)CS[C@H]12)c1csc(N)n1`, the outcome was inactive.

For the molecule `NCC1OC(O[C@H]2[C@H](O)[C@@H](OC3C(O)C(N)CC(N)C3OC3OC(CO)C(O)C(O)C3N)O[C@@H]2CO)C(N)C(O)C1O` (some centres not stated), the outcome was inactive.

As to `CN1C2CCC1CC(OC(=O)C(O)c1ccccc1)C2` (configuration not stated), the result was inactive.

As for `N#C/C(=C\c1ccc(O)c(O)c1)C(=O)c1ccc(O)c(O)c1`, the result was inactive.

For the molecule `N#C/C(=C\c1ccc(-c2cc(Cl)ccc2Cl)o1)C(=O)Nc1cccc2ncccc12`, the result was inactive.

As to `CC1CN(S(=O)(=O)c2cccc3cnccc23)CCN1` (configuration not stated), the result was inactive.

On to `C=CC(N)CCC(=O)O` (configuration not stated), for which the outcome was inactive.

Turning to `CC1(C)CCC=[N+]1[O-]`, the outcome was inactive.

In the case of `O=C(O)CC[C@@H](C(=O)O)N1C(=O)c2ccccc2C1=O`, the outcome was inactive.

The record behind these values is PubChem BioAssay (NCATS).
